Measurements reported in publication PMC5540273 (PLoS ONE, 2017).

Assays:
Conditions in all cases: concentration: 1 μM, replicates: in singlicate; n = 1
DYRK1B = system: DYRK1B
DYRK2 = system: DYRK2
EGFR = system: EGFR
EIF2AK1 = system: EIF2AK1
EPHA1 = system: EPHA1
EPHA2 = system: EPHA2
EPHA3 = system: EPHA3
EPHA4 = system: EPHA4
EPHA5 = system: EPHA5
EPHA6 = system: EPHA6
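Note: KINOMEscan kinase panel screen.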

Structure (SMILES)	%Inh (DYRK1B)	%Inh (DYRK2)	%Inh (EGFR)	%Inh (EIF2AK1)	%Inh (EPHA1)	%Inh (EPHA2)	%Inh (EPHA3)	%Inh (EPHA4)	%Inh (EPHA5)	%Inh (EPHA6)
Cl.c1ccc(-c2ccc3c(Nc4ccc5[nH]ncc5c4)ccnc3c2)nc1 [GW440137]	31%	26%	66%	0%	32%	0%	7%	2%	0%	28%
CC(C)(C)c1ccc2nccc(Nc3cccc(O)c3)c2c1 [GW856795]	48%	51%	63%	0%	74%	18%	21%	18%	37%	18%
c1ccc(Oc2ccc(Nc3ccnc4cc(-c5ccc(CNCCN6CCOCC6)o5)ccc34)cc2)nc1 [GW567145]	0%	15%	39%	0%	72%	12%	17%	0%	0%	0%
Cn1cc(-c2ccc3c(c2)CCN3C(=O)Cc2cccc(Cl)c2)c2c(N)ncnc21 [GSK2606590]	0%	5%	2%	89%	11%	10%	0%	0%	0%	17%
Oc1cc(Nc2ccnc3cc(I)ccc23)ccc1F [GW552771]	0%	8%	32%	0%	94.8%	34%	48%	29%	0%	29%
Nc1ncc(-c2cccnc2)c2scc(-c3ccc4c(c3)CCN4C(=O)Cc3ccccc3)c12 [GSK683281]	27%	24%	16%	25%	13%	8%	0%	7%	0%	11%
CN1CCN(Cc2cccc(-c3ccc4c(Nc5ccc(Oc6ccccc6)cc5)ccnc4c3)c2)CC1 [GW578342]	13%	0%	87%	0%	0%	4%	3%	0%	0%	7%
COc1cccc(C2=C(Nc3ccc(Cl)c(C(=O)O)c3)C(=O)NC2=O)c1 [SB-390769]	100%	100%	24%	99.6%	1%	10%	0%	0%	0%	2%
Nc1n[nH]c2cnc(-c3ccccc3)cc12 [SB-642124]	75%	88%	38%	4%	26%	16%	0%	12%	0%	6%
Nc1ncc(-c2ccc3nccc(-c4ccncc4)c3c2)cc1S(=O)(=O)N1CCOCC1 [GSK1627798]	0%	21%	18%	0%	4%	4%	0%	0%	0%	5%
COc1cccc(C(=O)Nc2cccc(Oc3ccc4nc(NC(=O)C5CC5)cn4n3)c2)c1	19%	9%	78%	0%	42%	98.7%	62%	79%	57%	68%
COc1cccc(NC(=O)NC2CCN(c3ccnc(Nc4cc(OC)c(OC)c(OC)c4)n3)C2)c1 (centres unmarked) [GSK1379763]	15%	4%	12%	0%	6%	0%	0%	0%	0%	0%
COc1cc(Nc2nccc(N3CCC(NC(=O)Nc4cccc(C(C)=O)c4)C3)n2)cc(OC)c1OC (centres unmarked) [GSK1379753]	67%	21%	22%	0%	5%	0%	0%	3%	0%	8%
CN(C)Cc1ccc(-c2ccc3c(Nc4ccc(Oc5ccccn5)cc4)ccnc3c2)o1 [GW567148]	0%	0%	53%	0%	79%	1%	0%	60%	0%	53%
COc1cc(Nc2nccc(-c3c(-c4cccc(NC(=O)c5c(F)cccc5F)c4)nn4ccccc34)n2)cc(OC)c1OC [GSK323521]	0%	0%	38%	39%	12%	16%	0%	0%	21%	3%
Cc1ccc(F)c(C(=O)Nc2cccc(-c3nn4ccccc4c3-c3ccnc(Nc4cccc(F)c4)n3)c2)c1F [GSK361061]	0%	5%	99.1%	9%	32%	26%	25%	20%	1%	32%

Structure (SMILES)	%Inh (DYRK1B)	%Inh (DYRK2)	%Inh (EGFR)	%Inh (EIF2AK1)	%Inh (EPHA1)	%Inh (EPHA2)	%Inh (EPHA3)	%Inh (EPHA4)	%Inh (EPHA5)	%Inh (EPHA6)
O=C(Nc1cccc(Oc2ccc3nc(NC(=O)C4CC4)cn3n2)c1)c1ccccc1C(F)(F)F	12%	0%	82%	0%	35%	29%	3%	28%	0%	16%
Cc1ccc(C(=O)Nc2ccc(Nc3ccnc4cc(-c5nccs5)ccc34)cc2O)cc1.Cl [GW494702]	0%	0%	45%	6%	8%	15%	0%	9%	0%	15%
COc1ccc(CNC(=O)NC2CCN(c3ccnc(Nc4ccc(F)cc4)n3)CC2)cc1 [GSK1379788]	0%	0%	13%	0%	7%	1%	1%	0%	0%	0%
CC(=O)N1CCN(c2ccc(Nc3nccc(-c4sc(C(C)C)nc4-c4cccc(NS(=O)(=O)c5cccc(Cl)c5)c4)n3)cn2)CC1 [GSK1660437]	0%	11%	86%	19%	71%	3%	0%	0%	99.6%	32%
Cl.c1ccc(-c2ccc3c(Nc4ccc5[nH]ccc5c4)ccnc3c2)nc1 [GW440138]	0%	0%	89%	0%	48%	1%	8%	0%	0%	54%
Clc1ccc(-c2nn3ncccc3c2-c2ccnc(Nc3ccc4c(c3)OCCO4)n2)cc1 [GW829116]	0%	0%	84%	0%	0%	0%	0%	12%	19%	34%
COc1cc(Nc2nccc(-c3c(-c4cccc(NC(=O)c5c(F)cccc5F)c4)nn4ncccc34)n2)cc(OC)c1OC [GSK327238]	33%	16%	100%	0%	86%	71%	42%	65%	0%	49%
CC(C)c1nc(-c2cccc(NS(=O)(=O)c3c(F)cccc3F)c2F)c(-c2ccnc(Nc3ccc(N4CCOCC4)nc3)n2)s1 [GSK2008607]	0%	16%	94.3%	66%	98.9%	86%	69%	74%	0%	94.7%
COc1cccc(-c2ccc3c(NC(=O)C4CC4)n[nH]c3n2)c1 [SB-710903]	0%	73%	20%	5%	20%	0%	0%	20%	0%	23%
O=C(O)C(F)(F)F.O=C(O)C(F)(F)F.O=c1[nH]ccc2nc(N[C@@H]3CCCNC3)nc(Nc3ccc(S(=O)(=O)N4CCOCC4)cc3)c12 [GSK2177277]	0%	59%	45%	21%	25%	28%	98.9%	57%	32%	62%
O=C(Nc1cccc(-c2nn3ccccc3c2-c2ccnc(Nc3cccc(F)c3)n2)c1)c1c(F)ccc(F)c1Cl [GSK357952]	0%	11%	100%	39%	5%	0%	0%	25%	0%	15%
FC(F)(F)c1ccc(/C=C/c2cncnc2Nc2ccc3[nH]c(Cc4ccccc4)nc3c2)cc1 [GW709199]	31%	0%	46%	0%	10%	12%	0%	0%	0%	0%
Cc1ccc(C)c(NC(=O)NC2CCN(c3ccnc(Nc4ccc(F)cc4)n3)C2)c1 (centres unmarked) [GSK1379720]	0%	8%	0%	0%	18%	0%	0%	0%	0%	0%
Fc1ccc(-c2ncn(C3CCNCC3)c2-c2ccnc(Oc3ccc(-c4ccccc4)cc3)n2)cc1 [SB-245391]	25%	36%	3%	12%	19%	0%	0%	19%	9%	17%
c1ccc(-c2cnc3nccnn23)cc1 [AH20685]	5%	3%	14%	0%	0%	11%	0%	0%	0%	0%
CCCCc1nn2ncccc2c1-c1ccnc(Nc2ccc(N3CCN(C)CC3)cc2)n1 [GW684941]	20%	3%	81%	0%	88%	42%	9%	29%	0%	40%
